BRCA1 expr up: BRCA1 expression activation | MCF7-BRCA1-FFLuc reporter, luminescence, 48 h; response scale: scaled: vehicle 0%, 10 µM genistein 100% | Potency, µM (highest dose often 46.1 µM), most hits filed as activators | 380,000 tested, 1.1% active | AID 624202; further: nearly all actives have a fitted effect of over 80% in size
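Cells: MCF7-BRCA1-FFLuc, 2000/well. Exposure: 48 h, 37 °C, 5% CO2. Read: luminescence, 15 min post-substrate. Controls: genistein 10 microM (maximal activation), DMSO (neutral).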
DRD3 agonist: activates the human D3 dopamine receptor; P35462; D3R DiscoveRx beta-arrestin cells, luminescence, 90 min; max activation, %; 410,000 tested, 0.58% active; AID 652048; in the data active means max activation above about 30%
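Cells at 1500/well, incubated overnight, then treated with pinned compounds (dopamine as control) for 90 min at 37 degrees C. DiscoveRx reagent added for 30 - 60 minutes at room temperature; luminescence read.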
B2AR arrestin: agonists driving beta-arrestin recruitment to human beta2-adrenergic receptor; 330,000 tested, 0.02% active; Potency, µM (doses to about 46.1 µM), hits mostly activators; beta-arrestin recruitment to beta2AR, cell-based reporter; AID 492947; P07550; further: nearly all actives have a fitted effect of over 65% in size
Target sequence (P07550 whole entry, looked up): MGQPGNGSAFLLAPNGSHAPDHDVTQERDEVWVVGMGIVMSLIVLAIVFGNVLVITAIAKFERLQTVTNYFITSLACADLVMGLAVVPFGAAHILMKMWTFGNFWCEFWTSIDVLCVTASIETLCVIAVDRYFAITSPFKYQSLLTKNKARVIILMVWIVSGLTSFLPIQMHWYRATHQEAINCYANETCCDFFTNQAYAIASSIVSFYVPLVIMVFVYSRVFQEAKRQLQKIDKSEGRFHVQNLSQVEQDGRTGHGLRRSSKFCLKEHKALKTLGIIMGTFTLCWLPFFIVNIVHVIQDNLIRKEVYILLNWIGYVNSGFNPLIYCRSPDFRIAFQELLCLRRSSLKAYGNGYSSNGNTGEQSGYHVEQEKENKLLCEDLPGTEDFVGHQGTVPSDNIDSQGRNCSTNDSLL
D3 antag: D3 dopamine receptor (human) antagonism; P35462; D3R cells, DiscoveRx beta-arrestin luminescence, antagonist mode; stronger effect = lower value; max response, negative = inhibition, %; 360,000 tested, 2.5% active; in the data active means max response below about -50%; inconclusive means no clear call, values can overlap the other calls
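Cells expressing the human receptor were seeded at 1500 cells/well, incubated overnight at 37 degrees C in 5% CO2, then exposed to library compounds with dopamine controls for 90 minutes at 37 degrees C before luminescent detection.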
PTHR1 ag: activates the human parathyroid hormone receptor PTHR1 | Q03431 | HEK293 GP2 PTHR1 cells, GloSensor cAMP luminescence, 1 h | Potency, µM (highest dose often 115 µM), usual class: activators | 410,000 tested, 0.075% active | AID 743266; further: nearly all actives have a fitted effect of over 55% in size
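HEK-293-derived GP2 cells expressing PTHR1 and a GloSensor cAMP reporter, 3,000/well, plated overnight, given luciferin plus IBMX (each 0.5 mM as added) for 1 h at 37 °C, then compound for 1 h at 37 °C. Luminescence was read after 15 min at room temperature.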
RGS4 inh: inhibitors of human regulator of G protein signaling 4; P49798; Transcreener GDP fluorescence polarization, RGS4-accelerated GTP hydrolysis; Potency, µM (series often up to 114 µM), most hits filed as inhibitors; 390,000 tested, 0.039% active; AID 504845; further: nearly all actives have a fitted effect of over 75% in size
Target sequence (P49798 whole entry, looked up): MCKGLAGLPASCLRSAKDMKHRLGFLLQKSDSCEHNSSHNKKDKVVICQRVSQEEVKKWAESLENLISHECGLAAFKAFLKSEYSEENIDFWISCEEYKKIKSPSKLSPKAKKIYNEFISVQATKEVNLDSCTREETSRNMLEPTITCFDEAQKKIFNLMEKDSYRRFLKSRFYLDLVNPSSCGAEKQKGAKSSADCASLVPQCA
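MLSMR compounds (23 nl, pin-transferred) preincubated 10 min at room temperature with a 500nM (2x) first reagent, then RGS4 at 900nM (2x) plus Transcreener GDP mix added; fluorescence polarization (620/688 nm) read before and after 90 min at 30 °C.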
Large screens that a line does not name were inactive. Most compounds without a hit are left out; they make up all but 3.7% or so of the library. Unless noted, the call rests on the fitted dose curve; in most records, active means well fitted curve in the direction sought with a large enough effect; inconclusive means small, poorly fitted or top-dose-only effect, or another doubt; inactive means no such curve, though single readings can be large; an effect the other way counts as inactive or inconclusive.

COc1cc(O)c(C(CCN2CCN(c3ccccc3)CC2)c2cc(OC)c(OC)c(OC)c2)c(OC)c1 (stereo not given)	D3 antag -137
CCCCCCCCNCCS(=O)(=O)NCCCCCCCC	none (no result: B2AR arrestin)
CCCCCCc1cc2cc(-c3nnc(-c4ccccc4O)o3)c(=O)oc2cc1O	none
CCc1cccc(C)c1Nc1nn2c(=O)c3ccccc3nc2s1	RGS4 inh inconclusive (no result: BRCA1 expr up, B2AR arrestin, D3 antag)
C(=N\Nc1nncc2ccccc12)/c1ccccc1	none
Cc1ccc(OCCNCC(O)COc2ccccc2)cc1 (stereo not given)	D3 antag -83
O=C(OCCN1CCCCC1)c1cccc(Cl)c1	D3 antag -102
CCN(CC)S(=O)(=O)c1ccc(C(=O)NCCOC(=O)c2ccc(F)cc2F)cc1	none
CC(=O)c1ccc(N2C(=O)N(Cc3ccc(F)cc3)c3ccccc3S2(=O)=O)cc1	DRD3 agonist 50 (no result: B2AR arrestin, D3 antag)
Cc1ccc(N=C2c3ccccc3C(=O)C2[N+](=O)[O-])cc1C (stereo not given)	D3 antag -58
O=C(C[C@H]1C/C=C\CC[C@H](Cc2ccc(F)cc2)C(=O)O[C@H](c2ccccc2)CNC1=O)N[C@H](CO)Cc1ccccc1	none
COC(=O)c1cc(CN2CCN(c3ccccc3C)CC2)ccc1O	D3 antag -80
CN(c1ccccc1)c1ccc(/C=N/N2CCOCC2)cc1	D3 antag -52
CSc1ccc(CN2CCc3c([nH]c4ccccc34)C2)cc1	D3 antag inconclusive
CC(c1ccccc1C(=O)O)c1cc(F)cc2ccccc12 (stereo not given)	D3 antag inconclusive (no result: B2AR arrestin)
c1ccc2sc(N3CCCCC3)nc2c1	BRCA1 expr up 4.5µM (no result: B2AR arrestin)
COc1ccc(S(=O)(=O)N(C(C)=O)c2ccc3oc(=O)sc3c2)cc1	D3 antag -59, RGS4 inh inconclusive
COc1ccc(C(=O)N2CCC(C(=O)Nc3ccccc3Cl)CC2)cc1	none (no result: BRCA1 expr up, B2AR arrestin, D3 antag)
Cc1cc(/C=C\c2ccc3cc(N(C)C)ccc3[n+]2C)c(C)n1-c1ccccc1	D3 antag -61
Cc1cc(Cl)ccc1Nc1ncccc1C(N)=O	BRCA1 expr up 4.47µM
Cc1ccc(CNC(=O)C(CC(C)C)OC(=O)c2ccco2)cc1 (stereo not given)	none
CC(C)C[C@H]1CN(CCCC[C@H]2CNC(=O)C(=O)N2CCc2ccc(O)cc2)C(=O)C(=O)N1CCc1ccccc1	none (no result: B2AR arrestin, RGS4 inh)
Cc1ccc(Nc2nc(CSc3nnc(-c4ccccc4C)n3C)cs2)cc1	B2AR arrestin inconclusive
Cc1ccc(CC(=O)Nc2c(C(=O)N3CCN(c4ccccc4)CC3)oc3ccccc23)cc1	none (no result: BRCA1 expr up, B2AR arrestin, D3 antag)
Nc1nc(SCc2ccccc2)[nH]c(=O)c1-c1ccccc1	BRCA1 expr up 10µM, D3 antag inconclusive
CCOc1ccc(NC2CCCCC2NS(=O)(=O)c2ccccc2)cc1 (stereo not given)	none
CCOc1ccc(-c2csc(NC(=O)CSCC(=O)O)n2)c2ccccc12	DRD3 agonist 45
CCCCN(C(=O)COC(=O)c1sccc1C)c1c(N)n(CCC)c(=O)[nH]c1=O	none (no result: B2AR arrestin, RGS4 inh)
N#Cc1c(N2C(=O)Nc3ccccc3N2O)sc2c1CCCC2	BRCA1 expr up 11µM
Cc1ccc(Sc2nnc(Cc3ccccc3)c3ccccc23)cc1	D3 antag -51
O=C(Nc1ccccc1F)c1ccc2c(Cl)c3c(nc2c1)CCC3	none (no result: B2AR arrestin, D3 antag)
O=C1C(=O)c2cccnc2-c2ncccc21	D3 antag -87 (no result: B2AR arrestin, RGS4 inh)
C[C@H](CO)N1C[C@H](C)[C@@H](CN(C)Cc2ccncc2)Oc2ncc(Br)cc2C1=O	D3 antag -114 (no result: B2AR arrestin, RGS4 inh)
Fc1cc(F)c2nc(N3CCCCC3)sc2c1	BRCA1 expr up 13µM
Cc1cc(OCc2nc(-c3cccs3)no2)cc(C)c1Cl	none
CC(C)Oc1ccc(C2CC(=O)N(Nc3ccc([N+](=O)[O-])cc3[N+](=O)[O-])C2=O)cc1 (stereo not given)	D3 antag -51
Cc1ccc[n+](CC(=O)Nc2cc(C(F)(F)F)ccc2Cl)c1	D3 antag -79
C=CCC[C@@H](Cc1ccc(F)cc1)C(=O)OC[C@@H](Cc1c[nH]c2ccccc12)NC(=O)[C@@H](CC=C)CC(=O)N(CCO)Cc1ccccc1	DRD3 agonist 41
Cc1c(OCC(=O)N[C@@H](Cc2ccccc2)C(=O)O)ccc2c1oc(=O)c1ccccc12	DRD3 agonist 31.0
Cc1ccc(S(=O)(=O)/N=C(/c2ccccc2)N2CCOCC2)cc1	DRD3 agonist 36
COc1ccc2c(c1)CC/C2=N\OC(=O)c1ccccc1C	BRCA1 expr up 11.2µM
O=C(NCc1cccs1)c1cc(-c2cccs2)on1	none
Clc1ccc(SCCCCN2CCNCC2)cc1	none
COc1ccc(NC(=O)Cn2cc(S(=O)(=O)Cc3ccc(F)cc3)c3ccccc32)cc1OC	none (no result: BRCA1 expr up, B2AR arrestin, D3 antag)
O=C(Nc1cc(Cl)ccc1O)c1cc(-c2ccco2)on1	BRCA1 expr up 6.3µM
O=C(CCCN1CCN(c2ccccn2)CC1)c1ccc(F)cc1	none
CC1=C(C(N)=O)C(c2ccc(Cl)c(Cl)c2)n2ncnc2N1 (stereo not given)	none
CCOC(=O)Cc1csc(NC(=O)/C=C/c2ccc(OC)cc2)n1	none
CC1CCN(c2ccc(C(=O)NCc3cccs3)cn2)CC1	BRCA1 expr up 14µM
C=CCSc1nc2ccccc2n1C(=O)/C=C/c1ccc(OC)c(OC)c1	none
O=C(Nc1ccc(C2SCCS2)cc1)c1ccccc1	BRCA1 expr up inconclusive
CCc1nc2c(OCCOc3ccccc3)cccn2c1N(C)C(=O)C1CC1	none (no result: B2AR arrestin, RGS4 inh)
CCN1C(=O)/C(=C2\SC(=S)N(NC(=O)c3cccnc3)C2=O)c2ccccc21	none
NNC(=O)c1csc(-c2ccc(C(F)(F)F)cc2Cl)n1	none
CNS(=O)(=O)c1cccc(C(=O)NCC(c2cccs2)N(C)C)c1 (stereo not given)	D3 antag -72
CO/N=C(/c1nonc1N)N1CCN(c2ccc([N+](=O)[O-])cc2)CC1	none
C=CCSc1nc2ccccc2n1C(=O)/C=C/c1cc(OC)c(OC)c(OC)c1	D3 antag -61, RGS4 inh inconclusive
C#CCOCCOCCOCCNc1nc(N2CCN(C(=O)[C@H]([C@@H](C)CC)n3cc([C@@H](N)Cc4ccc(O)cc4)nn3)CC2)nc(N2CCN(C(=O)[C@H](Cc3ccc(O)cc3)n3cc([C@@H](N)C(C)CC)nn3)CC2)n1 (stereo not given in full)	none

High-throughput results from PubChem BioAssay.
